Activity calls are given as the source filed them. Unless noted, the rule behind the calls is not given here.
test system: not listed separately; test: P. berghei load reduction in hepatocytes – cell-based, HepG2, luciferase luminescence, HepG2 viability, primary screen (AID 624349; in the data active = parasite load remaining mostly below about 12%, no sharp cut-off; inactive = mostly above about 10%;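 note: 100% = mean of DMSO negative control wells on the same plate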); details: P. berghei liver stage in HepG2, luciferase luminescence, concentration not given here; parasite load remaining: stronger effect = lower value; viability: measured here: HepG2 viability without parasites

| Structure (SMILES) | viability | parasite load remaining |
| --- | --- | --- |
| OC[C@H]1O[C@@H](n2cnc3c(NC4CCCC4)nc(Cl)nc32)[C@@H](O)C1O (stereo partly drawn) | 67.2% | 65.4% (inactive) |
| O=C1N[C@H](C(=O)O)CS1 | 70.6% | 95.8% (inactive) |
| COc1cc(CNC(=O)CCCC/C=C\C(C)C)ccc1O | 75.2% | 83.7% (inactive) |

test system: not listed separately; test: signal quenchers or enhancers, Cy5 substrate/SSB – biochemical, NIH Clinical Collection, E. coli SSB, artefact control for HCV NS3 helicase inhibitor project (AID 743268); details: Cy5-oligo bound E. coli SSB, fluorescence interference

| Structure (SMILES) | fluorescence ratio |
| --- | --- |
| OC[C@H]1O[C@@H](n2cnc3c(NC4CCCC4)nc(Cl)nc32)[C@@H](O)C1O (stereo partly drawn) | 0.94 (inactive) |
| O=C1N[C@H](C(=O)O)CS1 | 1.02 (inactive) |
| COc1cc(CNC(=O)CCCC/C=C\C(C)C)ccc1O | 0.95 (inactive) |

test system: Hepatitis C virus NS3 helicase; test: blockers of NS3h binding to DNA – biochemical, fluorescence polarization, NIH Clinical Collection, primary screen (AID 743270); details: NS3 helicase binding to Cy5-dT15 DNA, stronger effect = higher value, concentration not given here

| Structure (SMILES) | inhibition |
| --- | --- |
| OC[C@H]1O[C@@H](n2cnc3c(NC4CCCC4)nc(Cl)nc32)[C@@H](O)C1O (stereo partly drawn) | -2.84% (inactive) |
| O=C1N[C@H](C(=O)O)CS1 | -3.56% (inactive) |
| COc1cc(CNC(=O)CCCC/C=C\C(C)C)ccc1O | -6.73% (inactive) |

target: Single-stranded DNA-binding protein (Escherichia coli (strain K12)) (UniProt P0AGE0); test: SSB-ssDNA binding inhibitors – biochemical, fluorescence polarization, NIH Clinical Collection, counter-screen for HCV NS3 helicase inhibitor project (AID 743271; in the data active = inhibition above about 28%); details: E. coli SSB-DNA binding, stronger effect = higher value, concentration not given here

| Structure (SMILES) | inhibition |
| --- | --- |
| OC[C@H]1O[C@@H](n2cnc3c(NC4CCCC4)nc(Cl)nc32)[C@@H](O)C1O (stereo partly drawn) | -1.97% (inactive) |
| O=C1N[C@H](C(=O)O)CS1 | -3.18% (inactive) |
| COc1cc(CNC(=O)CCCC/C=C\C(C)C)ccc1O | 1.44% (inactive) |

test system: not listed separately; test: compounds distorting NS3 helicase fluorescence signal – biochemical, NIH Clinical Collection, artefact control for HCV NS3 helicase inhibitor project (AID 743272); details: fluorescence interference counterscreen, HCV NS3 helicase assay; stronger effect = lower value;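 note: HCV NS3 helicase with a Cy5 labelled single stranded DNA probe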

| Structure (SMILES) | fluorescence ratio |
| --- | --- |
| OC[C@H]1O[C@@H](n2cnc3c(NC4CCCC4)nc(Cl)nc32)[C@@H](O)C1O (stereo partly drawn) | 0.97 (inactive) |
| O=C1N[C@H](C(=O)O)CS1 | 0.96 (inactive) |
| COc1cc(CNC(=O)CCCC/C=C\C(C)C)ccc1O | 0.9 (inactive) |

test system: Neuropilin-2 / VEGF-C interaction (human); test: small molecules blocking Neuropilin-2/VEGF-C interaction – biochemical, microplate binding format, z-score (AID 743281); details: microplate NRP2/VEGF-C binding assay; stronger effect = lower value

| Structure (SMILES) | outcome | z-score |
| --- | --- | --- |
| CC(=O)O[C@H]1C[C@@H]2CC[C@@H]3[C@H](CCC4(C)[C@H]3C[C@H]([N+]3(C)CCCCC3)[C@@H]4OC(C)=O)C2(C)C[C@@H]1N1CCCCC1 (stereo partly drawn) | inactive | – |
| OC[C@H]1O[C@@H](n2cnc3c(NC4CCCC4)nc(Cl)nc32)[C@@H](O)C1O (stereo partly drawn) | – | -0.619 (inactive) |
| CC12CC[C@@H]3c4ccc(O)cc4CC[C@H]3[C@@H]1CC[C@@H]2O (stereo partly drawn) | inactive | – |
| CC12CC[C@@H]3c4ccc(OS(=O)(=O)O)cc4CC[C@H]3[C@@H]1CCC2=O (stereo partly drawn) | inactive | – |
| C=CC1=C(C(=O)O)N2C(=O)[C@@H](NC(=O)/C(=N/OCC(=O)O)c3csc(N)n3)[C@H]2SC1 | inactive | – |
| C[C@@H]1C[C@H]2[C@@H]3C[C@H](F)C4=CC(=O)C(Cl)=CC4(C)[C@@]3(F)[C@@H](O)CC2(C)[C@@]1(O)C(=O)CO (stereo partly drawn) | inactive | – |
| O=C1N[C@H](C(=O)O)CS1 | – | -0.587 (inactive) |
| C/C=C1/[C@H]2C=C(C)C[C@]1(N)c1ccc(=O)[nH]c1C2 | inactive | – |
| CO[C@H]1C=CO[C@@]2(C)Oc3c(C)c(O)c4c(O)c(c(/C=N/N5CCN(C6CCCC6)CC5)c(O)c4c3C2=O)NC(=O)/C(C)=C\C=C[C@H](C)[C@H](O)[C@@H](C)[C@@H](O)[C@@H](C)[C@H](OC(C)=O)[C@@H]1C | inactive | – |
| CCOC(=O)O[C@]1(C(=O)OCCl)CC[C@H]2[C@@H]3CCC4=CC(=O)C=CC4(C)[C@H]3[C@@H](O)CC21C (stereo partly drawn) | inactive | – |
| C#C[C@]1(O)CC[C@H]2[C@@H]3[C@H](C)CC4=C(CCC(=O)C4)[C@H]3CCC21C (stereo partly drawn) | inactive | – |
| CC(=O)[C@H]1CC[C@H]2[C@@H]3CCC4=CC(=O)CCC4(C)[C@H]3CCC12C (stereo partly drawn) | inactive | – |
| N[C@@H](C(=O)N[C@@H]1C(=O)N2C(C(=O)O)=C(CSC3CNNN3)CS[C@H]12)c1ccc(O)cc1 (stereo partly drawn) (tested in a mixture with another compound) | inactive | – |
| CO[C@H]1C=CO[C@@]2(C)Oc3c(C)c(O)c4c(O)c(c5c(nc6cc(C)ccn65)c4c3C2=O)NC(=O)/C(C)=C\C=C[C@H](C)[C@H](O)[C@@H](C)[C@@H](O)[C@@H](C)[C@H](OC(C)=O)[C@@H]1C | inactive | – |
| C#C[C@]1(O)CC[C@H]2[C@@H]3CCc4cc(OC)ccc4[C@H]3CCC21C (stereo partly drawn) | inactive | – |
| C=C1/C(=C\C=C2/CCCC3(C)[C@@H]([C@H](C)CCCC(C)(C)O)CC[C@@H]23)C[C@@H](O)C[C@@H]1O (stereo partly drawn) | inactive | – |
| COc1cc(CNC(=O)CCCC/C=C\C(C)C)ccc1O | – | 1.86 (inactive) |
| CC12CCC(=O)C=C1CC[C@@H]1[C@@H]2[C@@H](O)CC2(C)[C@@H](C(=O)CO)CC[C@@H]12 (stereo partly drawn) | inactive | – |
| CCC(=O)O[C@]1(C(=O)SCF)[C@H](C)C[C@H]2[C@@H]3C[C@H](F)C4=CC(=O)C=CC4(C)[C@@]3(F)[C@@H](O)CC21C (stereo partly drawn) | inactive | – |
| CC(=O)OC12CO[C@@H]1C[C@H](O)[C@@]1(C)C(=O)[C@H](O)C3=C(C)[C@@H](OC(=O)[C@H](O)[C@@H](NC(=O)OC(C)(C)C)c4ccccc4)CC(O)([C@@H](OC(=O)c4ccccc4)[C@H]21)C3(C)C (stereo partly drawn) | inactive | – |

— PubChem BioAssay
